Consider 6 molecules from ChEMBL document CHEMBL1961873, “Compounds: GSK PKIS; Assays: Nanosyn kinase panel” (2012).

Test [1] deals with Serine/threonine-protein kinase MARK2 (Homo sapiens) (UniProt Q7KZI7). Particulars: at 1 µM.
In test [2] the target is PAS domain-containing serine/threonine-protein kinase (Homo sapiens) (UniProt Q96RG2). The note with it: at 0.1 µM.
Test [3] has the same target. The note with it: at 1 µM.
The target of test [4] is Phosphorylase b kinase gamma catalytic chain, skeletal muscle/heart isoform (Homo sapiens) (UniProt Q16816). Particulars: at 0.1 µM.
Test [5] has the same target. Particulars: at 1 µM.
Test [6] concerns the target T1, Phosphorylase b kinase gamma catalytic chain, liver/testis isoform (Homo sapiens) (UniProt P15735).
T1 sequence (whole entry): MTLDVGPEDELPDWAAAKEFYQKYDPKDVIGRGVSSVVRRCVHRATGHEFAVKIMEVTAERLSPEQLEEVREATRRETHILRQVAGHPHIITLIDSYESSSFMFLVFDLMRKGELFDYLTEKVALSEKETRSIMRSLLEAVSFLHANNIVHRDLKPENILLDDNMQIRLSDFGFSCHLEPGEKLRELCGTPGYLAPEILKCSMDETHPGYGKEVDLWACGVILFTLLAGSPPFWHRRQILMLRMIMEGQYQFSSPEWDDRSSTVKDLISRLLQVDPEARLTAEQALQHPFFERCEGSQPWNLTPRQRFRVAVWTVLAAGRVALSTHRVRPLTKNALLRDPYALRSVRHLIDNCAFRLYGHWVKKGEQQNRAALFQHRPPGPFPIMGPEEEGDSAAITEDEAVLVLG
The note with it: at 0.1 µM.

Test [7] addresses T1, Phosphorylase b kinase gamma catalytic chain, liver/testis isoform (Homo sapiens). Particulars: at 1 µM.
Test [8] deals with Serine/threonine-protein kinase pim-1 (Homo sapiens) (UniProt P11309). Particulars: at 0.1 µM.
Test [9] shares this target. The note with it: at 1 µM.
Test [10] addresses Serine/threonine-protein kinase pim-2 (Homo sapiens) (UniProt Q9P1W9). The note with it: at 0.1 µM.
Test [11] shares this target. Particulars: at 1 µM.
Test [12] addresses Serine/threonine-protein kinase pim-3 (Homo sapiens) (UniProt Q86V86). The note with it: at 0.1 µM.
The target is the same in test [13]. The note with it: at 1 µM.
Test [14] has as its target T2, MAP kinase-activated protein kinase 5 (Homo sapiens) (UniProt Q8IW41).
T2 sequence (whole entry): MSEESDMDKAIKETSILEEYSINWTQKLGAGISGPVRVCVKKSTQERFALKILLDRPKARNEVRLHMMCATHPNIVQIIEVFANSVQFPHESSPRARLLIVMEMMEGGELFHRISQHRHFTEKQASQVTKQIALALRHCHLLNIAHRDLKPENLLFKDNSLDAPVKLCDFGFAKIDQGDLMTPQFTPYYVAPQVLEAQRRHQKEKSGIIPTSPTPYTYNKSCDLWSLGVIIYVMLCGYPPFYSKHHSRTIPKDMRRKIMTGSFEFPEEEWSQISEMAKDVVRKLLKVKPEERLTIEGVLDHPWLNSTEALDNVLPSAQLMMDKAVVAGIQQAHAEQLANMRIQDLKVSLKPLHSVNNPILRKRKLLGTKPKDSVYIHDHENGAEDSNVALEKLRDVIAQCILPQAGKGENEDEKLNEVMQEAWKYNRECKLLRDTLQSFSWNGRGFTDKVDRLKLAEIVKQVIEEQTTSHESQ
Particulars: at 0.1 µM.

For test [15], the target named is T2, MAP kinase-activated protein kinase 5 (Homo sapiens). Particulars: at 1 µM.
Test [16] deals with Serine/threonine-protein kinase SIK1 (Homo sapiens) (UniProt P57059). The note with it: at 0.1 µM.
Test [17] shares this target. The note with it: at 1 µM.
Test [18] addresses Serine/threonine-protein kinase SIK2 (Homo sapiens) (UniProt Q9H0K1). Particulars: at 0.1 µM.
Test [19] has the same target. Particulars: at 1 µM.
For test [20], the target named is T3, Serine/threonine-protein kinase TBK1 (Homo sapiens) (UniProt Q9UHD2).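 Also: values are the mean TBK1 inhibition, taken from the GSK PKIS screening data.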
T3 sequence (whole entry): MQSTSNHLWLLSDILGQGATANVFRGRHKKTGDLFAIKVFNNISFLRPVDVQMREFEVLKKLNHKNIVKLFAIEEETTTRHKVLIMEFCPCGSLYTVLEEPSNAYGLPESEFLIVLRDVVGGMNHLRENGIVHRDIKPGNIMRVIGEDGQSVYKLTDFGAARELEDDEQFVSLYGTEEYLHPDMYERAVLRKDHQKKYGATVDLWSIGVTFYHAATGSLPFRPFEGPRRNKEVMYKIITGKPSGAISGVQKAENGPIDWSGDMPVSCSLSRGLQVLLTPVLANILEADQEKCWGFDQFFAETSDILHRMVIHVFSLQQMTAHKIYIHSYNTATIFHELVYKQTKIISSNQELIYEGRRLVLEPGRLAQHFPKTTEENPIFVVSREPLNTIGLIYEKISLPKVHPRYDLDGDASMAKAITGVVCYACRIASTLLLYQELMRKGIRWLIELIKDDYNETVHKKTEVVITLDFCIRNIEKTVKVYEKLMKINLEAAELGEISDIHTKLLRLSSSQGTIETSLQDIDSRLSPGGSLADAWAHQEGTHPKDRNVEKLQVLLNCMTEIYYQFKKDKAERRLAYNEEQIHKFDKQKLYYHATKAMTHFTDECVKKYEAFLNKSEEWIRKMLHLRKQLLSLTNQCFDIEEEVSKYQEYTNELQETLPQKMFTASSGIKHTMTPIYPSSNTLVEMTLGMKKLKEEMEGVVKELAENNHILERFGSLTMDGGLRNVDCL
The note with it: at 0.1 µM.

Chain of Serine/threonine-protein kinase pim-2 (Homo sapiens) (Q9P1W9 whole entry, looked up): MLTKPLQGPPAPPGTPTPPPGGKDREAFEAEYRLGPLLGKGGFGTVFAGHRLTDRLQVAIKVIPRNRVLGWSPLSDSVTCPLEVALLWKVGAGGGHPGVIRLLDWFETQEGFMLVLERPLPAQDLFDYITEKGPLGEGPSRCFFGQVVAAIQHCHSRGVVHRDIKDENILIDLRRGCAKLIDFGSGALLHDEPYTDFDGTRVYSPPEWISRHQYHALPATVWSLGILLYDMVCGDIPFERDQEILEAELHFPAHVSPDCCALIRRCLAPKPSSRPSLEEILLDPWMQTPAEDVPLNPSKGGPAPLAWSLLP
Chain of Serine/threonine-protein kinase SIK1 (Homo sapiens) (P57059 whole entry): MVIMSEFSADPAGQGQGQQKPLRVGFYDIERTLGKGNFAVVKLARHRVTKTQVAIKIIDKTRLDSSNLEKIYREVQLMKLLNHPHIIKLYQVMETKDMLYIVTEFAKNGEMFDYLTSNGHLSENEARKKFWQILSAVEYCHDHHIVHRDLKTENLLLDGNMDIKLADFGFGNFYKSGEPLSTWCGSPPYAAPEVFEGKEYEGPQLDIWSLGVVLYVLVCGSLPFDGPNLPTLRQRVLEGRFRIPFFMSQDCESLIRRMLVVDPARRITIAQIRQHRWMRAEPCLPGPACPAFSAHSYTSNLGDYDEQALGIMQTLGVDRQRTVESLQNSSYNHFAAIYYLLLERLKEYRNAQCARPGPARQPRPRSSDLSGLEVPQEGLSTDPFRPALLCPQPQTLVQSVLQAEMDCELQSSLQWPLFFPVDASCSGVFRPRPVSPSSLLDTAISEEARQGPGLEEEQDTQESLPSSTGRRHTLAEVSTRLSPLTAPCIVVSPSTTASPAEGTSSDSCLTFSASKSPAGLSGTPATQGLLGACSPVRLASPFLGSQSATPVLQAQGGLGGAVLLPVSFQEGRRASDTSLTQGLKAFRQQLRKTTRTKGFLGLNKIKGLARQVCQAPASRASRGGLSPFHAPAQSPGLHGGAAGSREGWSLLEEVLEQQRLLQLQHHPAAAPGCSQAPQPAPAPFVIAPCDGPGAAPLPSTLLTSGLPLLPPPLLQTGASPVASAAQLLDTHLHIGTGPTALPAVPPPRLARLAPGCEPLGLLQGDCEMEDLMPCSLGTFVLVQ
Chain of PAS domain-containing serine/threonine-protein kinase (Homo sapiens) (Q96RG2 whole entry, the tested form may be a part): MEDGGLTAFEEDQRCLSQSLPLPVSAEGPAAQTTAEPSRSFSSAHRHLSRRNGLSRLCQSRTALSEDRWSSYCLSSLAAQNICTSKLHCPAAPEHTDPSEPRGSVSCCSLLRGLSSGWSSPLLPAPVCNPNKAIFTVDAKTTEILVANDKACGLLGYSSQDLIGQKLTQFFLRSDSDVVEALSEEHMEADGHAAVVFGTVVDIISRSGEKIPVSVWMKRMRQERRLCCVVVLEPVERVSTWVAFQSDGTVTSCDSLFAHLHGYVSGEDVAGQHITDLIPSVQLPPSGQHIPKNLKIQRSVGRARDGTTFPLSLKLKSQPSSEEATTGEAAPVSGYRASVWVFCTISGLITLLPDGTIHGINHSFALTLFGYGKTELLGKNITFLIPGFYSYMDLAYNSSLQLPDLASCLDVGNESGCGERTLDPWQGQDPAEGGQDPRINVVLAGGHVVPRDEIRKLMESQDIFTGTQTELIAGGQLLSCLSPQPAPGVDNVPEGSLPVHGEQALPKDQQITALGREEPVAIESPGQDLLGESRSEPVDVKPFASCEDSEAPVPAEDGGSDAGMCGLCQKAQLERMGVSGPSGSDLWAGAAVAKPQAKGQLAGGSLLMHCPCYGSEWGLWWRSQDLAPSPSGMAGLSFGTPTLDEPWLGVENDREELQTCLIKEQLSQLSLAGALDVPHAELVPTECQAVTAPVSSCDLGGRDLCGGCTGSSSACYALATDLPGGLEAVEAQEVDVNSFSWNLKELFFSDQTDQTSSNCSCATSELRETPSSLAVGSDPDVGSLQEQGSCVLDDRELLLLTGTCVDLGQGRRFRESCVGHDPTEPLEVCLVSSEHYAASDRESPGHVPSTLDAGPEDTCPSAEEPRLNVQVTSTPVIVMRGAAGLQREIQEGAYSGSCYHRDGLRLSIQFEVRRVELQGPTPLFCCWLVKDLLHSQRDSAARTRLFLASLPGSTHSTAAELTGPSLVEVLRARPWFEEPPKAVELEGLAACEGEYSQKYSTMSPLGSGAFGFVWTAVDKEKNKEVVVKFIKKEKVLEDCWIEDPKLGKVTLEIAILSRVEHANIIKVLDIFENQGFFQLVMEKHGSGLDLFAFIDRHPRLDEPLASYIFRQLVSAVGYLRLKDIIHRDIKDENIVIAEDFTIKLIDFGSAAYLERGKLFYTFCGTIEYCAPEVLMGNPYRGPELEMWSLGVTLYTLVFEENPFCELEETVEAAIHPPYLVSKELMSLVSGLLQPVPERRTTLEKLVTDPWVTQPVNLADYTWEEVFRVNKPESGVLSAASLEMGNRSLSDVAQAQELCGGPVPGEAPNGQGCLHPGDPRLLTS
Chain of Phosphorylase b kinase gamma catalytic chain, skeletal muscle/heart isoform (Homo sapiens) (Q16816 whole entry, looked up, canonical isoform): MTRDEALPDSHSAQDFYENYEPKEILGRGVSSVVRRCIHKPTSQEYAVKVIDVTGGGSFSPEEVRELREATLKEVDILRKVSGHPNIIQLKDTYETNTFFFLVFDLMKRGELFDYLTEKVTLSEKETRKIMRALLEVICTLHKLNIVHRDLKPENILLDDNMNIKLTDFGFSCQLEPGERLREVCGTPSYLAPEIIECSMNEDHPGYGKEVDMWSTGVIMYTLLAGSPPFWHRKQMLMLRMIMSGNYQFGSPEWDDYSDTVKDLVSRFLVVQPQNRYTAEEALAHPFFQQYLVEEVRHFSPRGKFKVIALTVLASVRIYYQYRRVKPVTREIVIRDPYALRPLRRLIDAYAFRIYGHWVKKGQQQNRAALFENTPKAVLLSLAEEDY
Chain of Serine/threonine-protein kinase pim-1 (Homo sapiens) (P11309 whole entry, looked up): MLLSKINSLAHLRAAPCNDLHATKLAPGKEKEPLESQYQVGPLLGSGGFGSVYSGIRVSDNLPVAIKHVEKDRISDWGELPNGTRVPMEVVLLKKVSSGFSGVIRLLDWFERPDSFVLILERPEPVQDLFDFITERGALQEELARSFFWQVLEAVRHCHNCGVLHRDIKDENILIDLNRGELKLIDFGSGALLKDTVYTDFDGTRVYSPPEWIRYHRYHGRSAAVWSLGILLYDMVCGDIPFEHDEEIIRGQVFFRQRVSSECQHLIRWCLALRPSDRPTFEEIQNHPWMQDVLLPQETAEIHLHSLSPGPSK
Chain of Serine/threonine-protein kinase SIK2 (Homo sapiens) (Q9H0K1 whole entry, looked up): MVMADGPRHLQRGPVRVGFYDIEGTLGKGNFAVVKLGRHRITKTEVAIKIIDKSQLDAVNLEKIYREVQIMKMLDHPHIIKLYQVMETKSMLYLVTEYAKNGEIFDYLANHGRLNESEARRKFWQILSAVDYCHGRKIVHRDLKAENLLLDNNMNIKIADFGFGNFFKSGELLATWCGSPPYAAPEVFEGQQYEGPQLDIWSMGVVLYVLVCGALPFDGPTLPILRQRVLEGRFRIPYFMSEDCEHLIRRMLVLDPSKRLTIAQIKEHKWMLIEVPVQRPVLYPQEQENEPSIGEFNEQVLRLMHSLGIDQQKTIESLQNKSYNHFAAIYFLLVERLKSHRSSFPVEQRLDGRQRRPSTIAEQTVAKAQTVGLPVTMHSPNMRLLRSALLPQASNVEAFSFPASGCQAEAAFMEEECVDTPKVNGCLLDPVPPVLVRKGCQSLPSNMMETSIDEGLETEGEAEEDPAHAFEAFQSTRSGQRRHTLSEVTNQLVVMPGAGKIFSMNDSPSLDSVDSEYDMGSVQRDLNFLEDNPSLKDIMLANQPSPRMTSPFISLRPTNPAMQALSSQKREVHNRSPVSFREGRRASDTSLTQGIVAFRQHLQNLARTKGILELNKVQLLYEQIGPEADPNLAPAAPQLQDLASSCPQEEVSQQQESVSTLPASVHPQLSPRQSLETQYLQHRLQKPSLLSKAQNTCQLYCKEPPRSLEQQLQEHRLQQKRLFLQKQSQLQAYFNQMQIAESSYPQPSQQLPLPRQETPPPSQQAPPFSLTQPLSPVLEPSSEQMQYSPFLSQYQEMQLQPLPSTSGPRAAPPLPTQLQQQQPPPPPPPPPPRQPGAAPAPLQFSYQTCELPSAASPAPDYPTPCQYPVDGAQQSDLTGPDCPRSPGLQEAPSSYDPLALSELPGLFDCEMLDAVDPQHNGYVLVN

By inhibition is commonly meant the drop in the measured response relative to a control, in per cent. Take `CCn1c(-c2nonc2N)nc2cncc(C(=O)N3CCNCC3)c21`: the inhibition in [1] was 2.03%; in test [2] it was -1.71%; in test [3], -0.89%; in [4], 3.09%; in test [5] it was 4.51%; in [6], 8.34%. The inhibition in test [7] is 7.28%; in test [8], 0.31%; in test [9] it was 2.05%; in test [10], -0.98%; in [11], -0.88%; in test [12] it was 0.06%. Further, the inhibition in test [13] is 2.39%; in test [14], 2.77%; in test [15], 2.41%; in test [16], 4.86%; in test [17], 14.2%; in test [18], 6%. For the same molecule, the inhibition was found to be 6.58% in [19] and 6.79% in test [20].

As for `NC(=O)c1ccc(-c2nc(-c3ccccn3)c(-c3ccc4c(c3)OCO4)[nH]2)cc1`, the inhibition in test [1] is -0.45%; in test [2], 0.34%; in [3], 1.31%; in test [4], 2.92%; in test [5] it was 4.79%; in [6], 3.32%. In addition, the inhibition in test [7] was 3.73%; in test [8], -0.68%; in test [9], 0.92%; in [10], 0.03%; in test [11], 0.78%; in test [12], 0.11%. Further, the inhibition in test [13] was 0.3%; in [14], 0.77%; in [15], 1.22%; in test [16], 3.17%; in test [17], 5.25%; in test [18], 7.51%. Further, the values for the inhibition in test [19] and in test [20] were 11.6% and 2.24%, respectively.

Turning to `Nc1ncnc2occ(-c3ccc(NC(=O)Nc4cc(C(F)(F)F)cc(C(F)(F)F)c4)cc3)c12`, the inhibition in test [1] was 0.58%; in test [2], 0.36%; in test [3], -1.29%; in test [4] it was 1.04%; in [5], 2.55%; in [6], 1.7%. The inhibition was -1.63% in [7]; 0.69% in test [8]; 0.66% in test [9]; 0.17% in test [10]; 0.27% in test [11]; -1.29% in [12]. The inhibition in [13] is -2.53%; in [14], 0.61%; in test [15] it was 0.59%; in [16] it was 1.96%; in test [17], 2.47%; in [18], 3.48%. For the same molecule, the inhibition in test [19] was 4.42%; in [20], -0.65%.

For `COC(=O)Nc1nc2cc(Oc3ccc(NC(=O)Nc4cccc(C(=O)O)c4)cc3)ccc2[nH]1`, the inhibition is 0.87% in test [1]; 0.9% in test [2]; 1.66% in test [3]; -0.77% in test [4]; 11.2% in test [5]; 1.36% in test [6]. In addition, the inhibition in test [7] was 4.11%; in [8], -0.3%; in test [9], 0.62%; in test [10] it was -4.42%; in [11] it was -2.76%; in test [12], 1.29%. Besides, the inhibition in [13] is 3.84%; in test [14] it was 0.42%; in test [15] it was 1%; in test [16] it was 3.75%; in test [17] it was 1.25%; in test [18] it was -0.04%. For the same molecule, the inhibition came to 2.04% in test [19] and 0.81% in [20].

Turning to `COc1ccc(-c2coc3ncnc(N)c23)cc1`, the inhibition in test [1] was 2.28%; in test [2], -0.15%; in [3], -1.42%; in [4] it was 3.44%; in test [5], 6.53%; in test [6], 4.41%. The inhibition in test [7] was 2.09%; in test [8], 1.29%; in test [9] it was 1.42%; in [10], 0.43%; in test [11], 1.01%; in test [12], -0.83%. The inhibition is -1.2% in test [13]; 0.93% in test [14]; 0.22% in [15]; 1.16% in test [16]; 10.4% in test [17]; 5.46% in [18]. Moreover, the inhibition was 7.65% in test [19] and -0.45% in test [20].

`COc1cccc(-n2ncc3c(N/N=C/c4cccc(F)c4)ncnc32)c1`: the inhibition in [1] was 2.5%; in [2], -0.33%; in test [3] it was -1.6%; in [4] it was 5.06%; in test [5], 9%; in [6], 2.06%. Moreover, the inhibition in [7] was 1.7%; in [8] it was -0.24%; in test [9], 0.52%; in [10] it was -3.26%; in test [11], -2.82%; in [12], -0.58%. In addition, the inhibition was -0.78% in test [13]; 0.63% in test [14]; 0.71% in test [15]; 5.56% in [16]; 11.9% in test [17]; 5.11% in test [18]. Also, the inhibition in test [19] came out at 14.4%; in test [20] it was 1.92%.
